In PubChem BioAssay (NCI):
About 83,000 compounds went through this panel and 20% of them were active in at least one assay; those are over-represented in the sample as a whole.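 Single-concentration screen, 48 h exposure, 96-well plates. Endpoint: percent growth. Below 10 = active.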 Values without a mark were called inactive. The source made the active and inactive calls.

How the values were obtained:
Test in all cases: NCI-60 one-dose screen, 48 h (100 = growth as untreated, 0 = no growth, -100 = all killed)
NCI-H23 lung = conditions: 10 µM unless noted
NCI-H226 lung = conditions: 10 µM unless noted
NCI-H322M lung = conditions: 10 µM unless noted
NCI-H460 lung = conditions: 10 µM unless noted
NCI-H522 lung = conditions: 10 µM
A549/ATCC NSCLC = conditions: 10 µM unless noted
786-0 renal = conditions: 10 µM unless noted
COLO 205 colon = conditions: 10 µM unless noted
HOP-92 NSCLC = conditions: 10 µM

## C/C(=N\Nc1cccc(Cl)n1)c1ccccn1
NCI-H23 lung
  growth: 16.8%
NCI-H226 lung
  growth: -3.86% (active)
NCI-H322M lung
  growth: 23.7%
NCI-H460 lung
  growth: 5.39% (active)
NCI-H522 lung
  growth: 24.6%
A549/ATCC NSCLC
  growth: 9.19% (active)
786-0 renal
  growth: 8.33% (active)
COLO 205 colon
  growth: 10.6%

## CCCC(=O)NNc1[nH]c(-c2cc(OC)c(OC)c(OC)c2)cc1C(=O)OCC
NCI-H23 lung
  growth: 107%
NCI-H226 lung
  growth: 103%
NCI-H322M lung
  growth: 145%
NCI-H460 lung
  growth: 123%
HOP-92 NSCLC
  growth: 84.8%
NCI-H522 lung
  growth: 105%
A549/ATCC NSCLC
  growth: 115%
786-0 renal
  growth: 92.5%
COLO 205 colon
  growth: 34.3%

## CCn1cc(C(=O)O)c(=O)c2cc(F)c(N3CCN(S(=O)(=O)c4ccc(Cl)cc4)CC3)cc21
NCI-H23 lung
  growth: -7.07% (active)
NCI-H226 lung
  growth: 60.1%
NCI-H322M lung
  growth: 45.9%
NCI-H460 lung
  growth: 5.92% (active)
HOP-92 NSCLC
  growth: -4.17% (active)
NCI-H522 lung
  growth: 8.39% (active)
A549/ATCC NSCLC
  growth: 14.6%
786-0 renal
  growth: 23.7%
COLO 205 colon
  growth: 12.1%

## CC(=O)c1nn(-c2ccc(C)cc2)cc1C(=O)c1cc2c(ccc3ccccc32)oc1=O
NCI-H23 lung
  growth: 91.2%
NCI-H226 lung
  growth: 90.1%
NCI-H322M lung
  growth: 91.5%
NCI-H460 lung
  growth: 100%
NCI-H522 lung
  growth: 81.5%
A549/ATCC NSCLC
  growth: 96.8%
786-0 renal
  growth: 93.4%

## COc1cc2ncnc(-n3ncc4cc(NC(=O)Nc5ccc(Cl)c(C)c5)ccc43)c2cc1OC
NCI-H23 lung
  growth: 95.5%
NCI-H226 lung
  growth: 85.9%
NCI-H322M lung
  growth: 88.7%
NCI-H460 lung
  growth: 102%
NCI-H522 lung
  growth: 86.9%
A549/ATCC NSCLC
  growth: 99.9%
786-0 renal
  growth: 77.5%

## CC(=O)Nc1ccc(CC#N)cc1Br
NCI-H23 lung
  growth: 110%
NCI-H226 lung
  growth: 96.4%
NCI-H322M lung
  growth: 105%
NCI-H460 lung
  growth: 101%
HOP-92 NSCLC
  growth: 94%
NCI-H522 lung
  growth: 92.9%
A549/ATCC NSCLC
  growth: 103%
786-0 renal
  growth: 101%
COLO 205 colon
  growth: 109%

## COc1ccccc1Cn1cc2c(c1)-c1oncc1CC2
NCI-H23 lung
  growth: 20.6%
NCI-H226 lung
  growth: 38.9%
NCI-H322M lung
  growth: 24%
NCI-H460 lung
  growth: 4.04% (active)
NCI-H522 lung
  growth: 43.3%
A549/ATCC NSCLC
  growth: 28.9%
786-0 renal
  growth: 38.6%

## O=C(N/N=C/c1ccccc1Cl)c1cccc2ccccc12
NCI-H23 lung
  growth: 97.9%
NCI-H226 lung
  growth: 99.7%
NCI-H322M lung
  growth: 108%
NCI-H460 lung
  growth: 98.9%
NCI-H522 lung
  growth: 84.5%
A549/ATCC NSCLC
  growth: 97.5%
786-0 renal
  growth: 105%
COLO 205 colon
  growth: 114%

## COC1(OC)N=C(N)C2(C#N)C3(C(=O)Nc4ccccc43)C12C#N (configuration not stated)
NCI-H23 lung
  growth: 81.6%
NCI-H226 lung
  growth: 62.5%
NCI-H322M lung
  growth: 105%
NCI-H460 lung
  growth: 104%
NCI-H522 lung
  growth: 80.7%
A549/ATCC NSCLC
  growth: 104%
786-0 renal
  growth: 94.3%
COLO 205 colon
  growth: 116%

## CC1=C[C@@H]2c3c(c(O)c(O)c4oc5cc(O)cc(O)c5c(=O)c34)[C@@H](c3cc(O)c(O)c4oc5cc(O)cc(O)c5c(=O)c34)[C@@H]2C(C)(C)C1
NCI-H23 lung
  growth: -20.3% (active)
NCI-H226 lung
  growth: 8.46% (active)
NCI-H322M lung
  growth: 16.9%
NCI-H460 lung
  growth: -28.3% (active)
NCI-H522 lung
  growth: -60.8% (active)
A549/ATCC NSCLC
  growth: 9.43% (active)
786-0 renal
  growth: -40.3% (active)

## Cc1ccc(S(=O)(=O)NC(CCC(=O)Nc2ccccc2)C(=O)Nc2ccccc2)cc1 (configuration not stated)
NCI-H23 lung
  growth: -24.8% (active)
NCI-H226 lung
  growth: 6.72% (active)
NCI-H322M lung
  growth: -17% (active)
NCI-H460 lung
  growth: -4.49% (active)
HOP-92 NSCLC
  growth: -45.2% (active)
NCI-H522 lung
  growth: -71.8% (active)
A549/ATCC NSCLC
  growth: -19% (active)
786-0 renal
  growth: -15.6% (active)
COLO 205 colon
  growth: -22.6% (active)

## Clc1ccc(N/N=C(\c2ccccc2)c2ccccn2)nc1
NCI-H23 lung
  growth: 19.2%
NCI-H226 lung
  growth: 5.46% (active)
NCI-H322M lung
  growth: 16.3%
NCI-H460 lung
  growth: 1.31% (active)
HOP-92 NSCLC
  growth: 31.3%
NCI-H522 lung
  growth: 1.35% (active)
A549/ATCC NSCLC
  growth: 3.53% (active)
786-0 renal
  growth: 12.7%
COLO 205 colon
  growth: 15.9%

## Clc1ccc(N/N=C(/c2ccccc2)c2ccccn2)nc1
NCI-H23 lung
  growth: 29.7%
NCI-H226 lung
  growth: 27.1%
NCI-H322M lung
  growth: 39.8%
NCI-H460 lung
  growth: 28.8%
HOP-92 NSCLC
  growth: 51%
NCI-H522 lung
  growth: 60.8%
A549/ATCC NSCLC
  growth: 32%
786-0 renal
  growth: 37.6%
COLO 205 colon
  growth: 25%

## COc1ccc(C2=NN(C(=O)c3cc(-c4ccc(C)cc4)nc4ccccc34)C(c3cc(-c4ccccc4)nn3-c3ccccc3)C2)cc1 (configuration not stated)
NCI-H23 lung
  growth: 90.4%
NCI-H226 lung
  growth: 83.4%
NCI-H322M lung
  growth: 84.6%
NCI-H460 lung
  growth: 74.5%
HOP-92 NSCLC
  growth: 86.6%
NCI-H522 lung
  growth: 82.9%
A549/ATCC NSCLC
  growth: 89.1%
786-0 renal
  growth: 95.6%
COLO 205 colon
  growth: 106%

## COc1cc2cc3cc4cc(OC)c(OC)cc4c(C)[n+]3cc2cc1OC (tested in a mixture with another compound)
NCI-H23 lung
  growth: 89%
NCI-H226 lung
  growth: 80%
NCI-H322M lung
  growth: 89.8%
NCI-H460 lung
  growth: 89.1%
HOP-92 NSCLC
  growth: 143%
NCI-H522 lung
  growth: 56.4%
786-0 renal
  growth: 66.5%
